Vif imaging: HIV Vif self-association inhibitors, primary screen, imaging, HEK293T, single point; inhibition, % at 7.49 µM; hit rate 0.35% among 340,000; HEK293T cells, Vif self-association by quenched fluorescence, 24 h; in the data active = inhibition above about 50%, passing the limit was not always enough; inconclusive = no clear call, values can overlap the other calls; inactive = below about 31%
CaV13 ICDI inh: Disruptors of the CACNA1D IQ motif to Ca2+-dependent inactivation inhibitor domain association, primary screening, Förster resonance energy transfer in intact living …. HEK cells, CFP/YFP FRET ICDI-IQ, plate reader, 10 min; percent FRET-ratio fall versus neutral wells. inhibition, % at 12.3 µM. hit rate 0.098% among 340,000;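 active = mean replicate inhibition of at least 30% and at least 1% of replicates passing that level; inconclusive = only one of the two criteria is met; inactive = neither criterion is met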;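 also: 0% = median of the neutral control wells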
N-glyco inh: increase of ERlucT glycosylation luciferase signal, primary screen, N-linked glycosylation inhibitor project, D54 ERlucT cells, luminescence, set 2. D54 ERlucT glycosylation luciferase reporter, 24 h; percent of 100 nM tunicamycin response. hit rate 0.23% among 360,000. AID 588692, 2011. reporter increase, % at 12.5 µM;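 active = mean luciferase reporter signal, scaled so untreated is 0 and the glycosylation-blocking control 100, at or above a set limit in every replicate; inconclusive = mean reaches the limit but not every replicate does; inactive = mean below the limit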;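 also: luciferase carries N-glycosylation sites so blocking glycosylation raises the light; 0% = median of neutral control wells and 100% = median of 100 nM tunicamycin wells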
NSD2 HMT inh: NSD2 histone methyltransferase inhibitors, primary screen, biochemical, AlphaScreen, single concentration, set 2 | inhibition, % at 12.5 µM | AID 743445, 2014 | NSD2 peptide methylation, 120 min | hit rate 0.54% among 310,000 | Histone-lysine N-methyltransferase NSD2 (Homo sapiens), O96028; in the data active = inhibition above about 50%
ATG4B inhibitor: ATG4B protease inhibitors, primary screen, biochemical, fluorescence, uHTS. inhibition, % at 8.33 µM. ATG4B cleavage of LC3-PLA2, NBD-HPC fluorescence, 1 h. Cysteine protease ATG4B (Homo sapiens), Q9Y4P1. hit rate 0.51% among 340,000; in the data active = inhibition above about 40%
DSG3 Ab inh: inhibitors of pemphigus antibody binding to DSG3, primary screen, biochemical, bead-based, flow cytometry, scFv-GFP; Desmoglein-3 (Homo sapiens), P32926; DSG3-coupled beads, scFv-anti-DSG3-GFP binding; hits give low values; binding (percent of control), % at 10 µM; hit rate 0.48% among 310,000; AID 588358, 2011;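 active = binding more than 3 SD below its plate's average and above zero; inconclusive = below that plate limit but binding exactly zero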;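 also: hits lower antibody fragment binding to DSG3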
* marks the source's active call; other numbers are inactive results; ? = inconclusive; . = no result given; + = active, no number; ! = not active in a repeat. Hits are enriched below; roughly 1.9% of the tested compounds scored in any of these assays.

SMILES	Vif imaging	CaV13 ICDI inh	N-glyco inh	NSD2 HMT inh	ATG4B inhibitor	DSG3 Ab inh
Cc1ccc(NC(=O)CSC(C)C(=O)OCC(=O)N2CCN(C(=O)c3ccco3)CC2)cc1 (stereo not drawn)	61.2*	-4.3	-1.0	-0.1	-5.9	102.6
Nc1c(C(=O)Nc2nc3ccccc3s2)sc2nc(-c3cccs3)ccc12	154.1*	.	13.3	.	10.9	?
Cc1ccc(-n2nc(C)c(NC(=O)CCl)c2C)cc1C	-0.6	-4.3	47.5*	1.0	5.6	86.1
COC(=O)CCC(=O)Nc1ccc(S(=O)(=O)N2CCc3ccccc32)cc1	-12.8	0.2	-1.6	-1.4	-9.4	109.9
CCOC(=O)c1cnc(SC2CC(=O)N(c3cccc(OC)c3)C2=O)nc1N (stereo not drawn)	6.7	.	1.2	15.5	-6.7	95.7
Cc1cc(-c2nc3cccnc3s2)ccc1NS(=O)(=O)c1cccs1	0.0	+	-3.2	.	-5.6	102.0
CC(=O)NS(=O)(=O)c1ccc(N)cc1	-13.0	-4.9	2.3	.	-0.4	24.8*!
Cc1cccn2c(=O)c(/C=C(\C#N)C(N)=O)c(Oc3ccccc3)nc12	8.9	38.2*	5.7	.	2.3	104.0
COc1ccc(-c2cn3c(C)c(C(=O)Nc4cccc(NC(C)=O)c4)sc3n2)cc1	-26.8	-8.6	0.7	-1.6	-24.9	80.4*
CC1CC(C)CN(S(=O)(=O)N2CCCC(C(=O)NCCCN3CCOCC3)C2)C1 (stereo not drawn)	-0.3	-2.3	2.0	0.9	-5.6	101.6
COc1cccc(C(=O)NCC2CCCN(C3CCCCC3)C2)c1OC (stereo not drawn)	5.5	-3.3	-1.9	-0.5	7.0	117.2
CN(C)S(=O)(=O)c1ccc(N2CCCC2)c(C(=O)Nc2ccccc2)c1	10.3	-5.8	46.2*	-2.3	7.9	103.3
O=C(COC(=O)c1cc(S(=O)(=O)N2CCOCC2)ccc1O)NCC1CCCO1 (stereo not drawn)	-27.9	.	1.1	0.3	-3.7	102.8
Cc1ccc(CS(=O)Cc2ccc(C(=O)N3CCN(c4ccccc4)CC3)o2)cc1 (stereo not drawn)	-1.8	-7.2	0.7	-1.3	-20.6	98.2
O=C(CCCCCN1C(=O)c2ccccc2C1=O)NC1CCCC1	-0.2	.	-0.1	-0.1	-6.3	.
O=C(Nc1ccccc1)C1=C[C@@H](C2CCCCC2)C[C@@H](OCCCCO)O1	68.8*	-3.5	-7.8	.	-10.3	102.8
Cc1c(S(=O)(=O)N2CCN(c3cccc(C(F)(F)F)c3)CC2)c(=O)n(C)c(=O)n1C	17.7	-6.5	2.8	.	-15.7	86.6
Oc1ccc(N=Cc2ccc(OCc3ccccc3)cc2)cc1	18.8	-3.5	0.7	78.9*	4.7	99.0
CCc1ccc(N2C(=O)CN(Cc3cc(OC)c(OC)c(OC)c3)C2=S)cc1	-0.1	-1.8	-6.0	-1.6	-2.0	94.1
CN(c1ncc(C(F)(F)F)cc1Cl)n1cc(C(N)=O)c2ccccc2c1=O	.	-5.8	0.8	110.1*	-1.2	104.6
O=C(COc1ccc(F)cc1F)NNC(=O)Nc1cccc([N+](=O)[O-])c1	-3.3	-5.1	0.4	0.0	2.7	101.0
CCOC(=O)c1cc2sccc2n1CC(=O)N1c2ccccc2CC1C (stereo not drawn)	2.4	-5.8	376.6*	-5.7	1.9	95.7
CCCCN(C=O)c1c(CC)nc2c(OCCOc3ccccc3)cccn12	58.4*	-11.5	-1.5	1.7	.	.
COCCCn1c2nc3ccccc3nc2c2c(=O)n(-c3ccccc3OC)cnc21	17.5	0.3	1.4	-0.6	2.3	.
COc1cccc(-c2nc(NCc3ccco3)c3ccccc3n2)c1O	-12.1	.	4.7	-1.8	-11.0	64.2*
SMILES	Vif imaging	CaV13 ICDI inh	N-glyco inh	NSD2 HMT inh	ATG4B inhibitor	DSG3 Ab inh
CN(C)c1ccc(/C=C(/NC(=O)c2ccccc2)C(=O)NCCN2CCOCC2)cc1	-1.2	-12.3	0.1	2.4	-2.2	101.2
C/C(CC(=O)N1CCCC1)=N\NC(=O)c1cc2ccccc2cc1O	0.8	-16.7	-0.7	69.6*	-8.2	108.9
CC(N=Cc1c(O)c2ccccc2oc1=O)C(=O)O (stereo not drawn)	13.8	-2.4	-0.3	0.5	2.1	51.3*
O=C(Nc1cccc(C(=O)O)c1)/C(=C\c1ccc(F)cc1)NC(=O)c1ccco1	64.5*	-3.8	4.2	3.0	4.3	109.0
CCCCCCC(=O)N(O)C1CC(=O)N(c2ccc(C)cc2)C1=O (stereo not drawn)	1.6	-5.9	37.6*	1.2	-5.6	96.1
O=C(COc1ccc([N+](=O)[O-])cc1)NNC(=O)c1cccs1	52.6*	6.6	0.5	-1.2	-4.3	106.2
CCN(CC)CCNC(=O)c1sc2nc(-c3ccccc3)cn2c1C	.	48.3*	-2.4	.	-13.9	111.1
COc1ccc(CNC(=O)CCC(=O)n2ncc3cc(C)ccc32)cc1	12.5	-6.2	1.6	.	-18.1	76.0*
C/C(=N\NC(=O)Cc1csc(N2CCOCC2)n1)c1ccccc1	6.4	-4.3	0.4	-0.2	-5.2	95.6
O=C1CCCCN1CCC(=O)N1CCCC(Nc2ccccc2)C1 (stereo not drawn)	1.0	-4.9	1.6	-2.3	2.3	.
O=c1[nH]c(=O)n([C@H]2C[C@H](O)[C@@H](CO)O2)cc1I	-7.7	-5.4	55.1*	.	-4.9	93.1
COc1ccc(N2CCN(C(=O)COC(=O)/C=C/c3ccc(C(F)(F)F)cc3)CC2)cc1	.	-13.9	0.3	4.3	-4.0	95.1
CCCc1noc2c1/C(=N\O)CC(c1ccccc1)C2 (stereo not drawn)	26.2	-5.4	-2.8	-2.5	12.5	140.1
CC(C)CN(C(=O)COC(=O)c1cccs1)c1c(N)n(Cc2ccccc2)c(=O)[nH]c1=O	7.4	-6.0	-0.4	-3.0	.	106.6
Cc1cc(C)c(C)c(S(=O)(=O)N2CCN(CC(=O)Nc3ccc([N+](=O)[O-])cc3)CC2)c1C	2.2	-14.4	2.1	-0.2	4.1	60.5*
O=[N+]([O-])c1cc(S(=O)(=O)Nc2ccc(Cl)cc2)ccc1N/N=C/c1ccncc1	67.4*	-4.8	-12.2	-0.1	2.5	85.6
Cc1ccc(-c2c(C(=O)NCc3ccccc3)oc(=O)c3ccccc23)cc1	-3.7	-14.6	-1.5	-1.5	15.1	100.7
C=CCn1c(SCc2nc3ccccc3c(=O)[nH]2)nc2ccccc2c1=O	-4.8	.	0.8	1.2	1.1	100.5
